# Measured values published in the supplement of paper PMC11624193, “Coupling cellular drug-target engagement to downstream pharmacology with CeTEAM” (Nature Communications, 2024).
# Where a name gives a salt, the structure may show the parent alone. ± gives the standard deviation of the averaged measurements.
# Target: PARP1 L713F-nLuc biosensor (HCT116) (UniProt P09874)
# Assay: PARP1 L713F-nLuc/akaLuc ratio relative to DMSO control (biosensor stabilization) (fold change); higher = more PARP1 biosensor stabilization (target engagement / stabilizer), active = hit call of the paper
# Details: stock concentration (mM; final µM = stock mM x 1): 10; 24 h;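 active = log2 fold change beyond 2 SD from the library mean after excluding viability outliers; inactive = within 2 SD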
# Sequence of PARP1 L713F-nLuc biosensor (HCT116) (P09874 whole entry L713F, looked up): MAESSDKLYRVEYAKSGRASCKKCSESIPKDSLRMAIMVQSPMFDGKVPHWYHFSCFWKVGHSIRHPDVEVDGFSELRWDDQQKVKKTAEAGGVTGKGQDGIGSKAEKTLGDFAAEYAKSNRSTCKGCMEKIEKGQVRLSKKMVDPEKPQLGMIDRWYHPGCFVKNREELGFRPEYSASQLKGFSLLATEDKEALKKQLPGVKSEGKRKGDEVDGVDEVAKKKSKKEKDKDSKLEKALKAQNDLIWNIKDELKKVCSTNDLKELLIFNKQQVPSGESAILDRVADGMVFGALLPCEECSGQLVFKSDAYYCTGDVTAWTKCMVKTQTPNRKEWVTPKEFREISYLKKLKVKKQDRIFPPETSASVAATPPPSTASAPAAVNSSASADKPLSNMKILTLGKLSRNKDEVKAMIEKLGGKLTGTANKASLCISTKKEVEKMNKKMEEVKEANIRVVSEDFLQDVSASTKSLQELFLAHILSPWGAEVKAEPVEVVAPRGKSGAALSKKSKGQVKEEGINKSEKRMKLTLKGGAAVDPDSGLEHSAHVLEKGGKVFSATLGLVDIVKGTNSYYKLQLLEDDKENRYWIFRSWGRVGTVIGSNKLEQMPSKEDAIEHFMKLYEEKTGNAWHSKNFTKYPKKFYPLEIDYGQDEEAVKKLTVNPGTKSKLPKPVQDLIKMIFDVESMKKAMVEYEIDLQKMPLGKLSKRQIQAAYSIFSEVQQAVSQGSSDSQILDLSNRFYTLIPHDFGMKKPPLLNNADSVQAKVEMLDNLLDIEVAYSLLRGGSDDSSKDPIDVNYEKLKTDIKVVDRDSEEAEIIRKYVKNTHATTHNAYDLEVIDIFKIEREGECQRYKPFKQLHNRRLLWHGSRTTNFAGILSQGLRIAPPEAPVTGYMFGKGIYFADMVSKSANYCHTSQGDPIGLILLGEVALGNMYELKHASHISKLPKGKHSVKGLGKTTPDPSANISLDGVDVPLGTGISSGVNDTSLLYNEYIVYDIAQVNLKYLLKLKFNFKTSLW
row,Compound,PARP1 L713F-nLuc/akaLuc ratio
1,CN(C)C[C@@H]1CCn2cc(c3ccccc32)C2=C(C(=O)NC2=O)c2cn(c3ccccc23)CCO1,0.636 (inactive)
2,Cc1cc(-c2ccccc2)cc(C(=O)NNS(=O)(=O)c2ccccc2)c1F,0.665 (inactive)
3,COC(=O)c1cc(CN2CCN(C(=N)N)CC2)cc(C(=O)N2CCN(C(=O)c3ccc(C(=N)N)cc3)CC2)c1 [CBB1007 (trihydrochloride)],0.723 (inactive)
4,O=c1sn(-c2cccc3ccccc23)c(=O)n1Cc1ccccc1 [Tideglusib],1.22 (inactive)
5,COc1cc(OC)c(/C=C/S(=O)(=O)Cc2ccc(OC)c(NCC(=O)O)c2)c(OC)c1,0.583 (inactive)
6,CC(C)N(C(=O)c1cc(F)ccc1Oc1cncnc1N1CC2(CCN(CC3CCC(NS(C)(=O)=O)CC3)CC2)C1)C(C)C (stereo not drawn),0.677 (inactive)
7,CC1(N)CCN(c2cccnc2NC(=O)c2nc(-c3ncccc3C(F)(F)F)cnc2N)CC1 [Darovasertib],0.6 (inactive)
8,CNc1nc(Nc2cn(C(C)(C)C#N)nc2C)ncc1C(F)(F)F,0.811 (inactive)
9,CC(=O)N1CCN([C@H]2CCC[C@@H](NC(=O)c3cc4c(F)ccc(C)c4[nH]3)C2)CC1,1.5 (inactive)
10,CN1CCN(c2nc(C3=C(c4c[nH]c5ccccc45)C(=O)NC3=O)c3ccccc3n2)CC1 [Sotrastaurin],1.31 (inactive)
11,CCCCNc1ncc(C(=O)NCc2ccc(-n3ccnc3)cc2)c(NC2CCC(O)CC2)n1 (stereo not drawn),0.954 (inactive)
12,Nc1nc(OCc2cc(Br)cs2)c2[nH]cnc2n1 [Lomeguatrib],1.01 (inactive)
13,CN(C)C(=N)NC(=N)N [Metformin HCl],0.701 (inactive)
14,COc1cccc(OC)c1C(=O)OCc1cc(O)ccc1O[C@@H]1O[C@H](CO)[C@@H](O)[C@H](O)[C@H]1O [Curculigoside],0.993 (inactive)
15,COc1cc2c(Nc3ccc(NC(=O)c4ccccc4)cc3)ncnc2cc1OCCCN1CCOCC1,0.809 (inactive)
16,FC(F)c1nc2ccccc2n1-c1nc(N2CCOCC2)nc(N2CCOCC2)n1,0.962 (inactive)
17,Cc1cc(-c2nc(-c3ccc(OC(F)(F)F)cc3)no2)nn1Cc1ccnc(N2CCN(C3CC3)CC2)c1,0.46 ± 0.17
18,"O=C(c1ccc(F)c(F)c1Nc1ccc(I)cc1F)N1CC(O)([C@@H]2CCCCN2)C1 [Cobimetinib (GDC-0973, RG7420)]",0.687 (inactive)
19,O=C(Nc1cccnc1)N1CCC(Cc2cccc(Oc3ccc(C(F)(F)F)cn3)c2)CC1,0.451 (inactive)

row,Compound,PARP1 L713F-nLuc/akaLuc ratio
1,CCS(=O)(=O)N1CCN(c2ccc(Nc3ncc(C(N)=O)c(NC4CC4)n3)cc2)CC1,1.99 (inactive)
2,COc1cc(N2CCN(C)CC2)ccc1Nc1nccc(-c2cn(C)c3cnccc23)n1,0.923 (inactive)
3,CN1CCC(CNc2ccc3ncc(-c4cccc(OC(F)(F)F)c4)n3n2)CC1,1.51 (inactive)
4,CC[C@H](NC(=O)[C@H](C)NC)C(=O)N1C[C@@H](O)C[C@H]1Cc1c(-c2[nH]c3cc(F)ccc3c2C[C@@H]2C[C@H](O)CN2C(=O)[C@H](CC)NC(=O)[C@H](C)NC)[nH]c2cc(F)ccc12 [Birinapant],0.946 (inactive)
5,O=S(=O)(c1cccc2cnccc12)N1CCNCC1,0.882 (inactive)
6,CNC(=O)c1cc(COc2nnc(Nc3ccc(Cl)cc3)c3ccoc23)ccn1 [Telatinib],1.17 (inactive)
7,Nc1ncn([C@@H]2O[C@H](CO)[C@@H](O)[C@H]2O)c(=O)n1 [Azacitidine],4.35 (active)
8,CC(CCc1ccccn1)(CCc1ccccn1)C(=O)c1ccccc1,1.27 (inactive)
9,CCOC(=O)CCNc1cc(N2CCc3ccccc3CC2)nc(-c2ccccn2)n1 [GSK-J4 (hydrochloride)],1.45 (inactive)
10,C/C=C(\CC[C@@H](C)[C@H]1CC[C@H]2[C@@H]3CC=C4C[C@@H](O)CC[C@]4(C)[C@H]3CC[C@]12C)C(C)C [Fucosterol],1.04 (inactive)
11,Cc1c(CN2CCC(Nc3ncnc4sc(CC(F)(F)F)cc34)CC2)ccc2c1cc(C#N)n2Cc1cn[nH]c1,0.806 (inactive)
12,Nc1ncc(-c2cnn(CCO)c2)c2scc(-c3ccc(NC(=O)Nc4cccc(F)c4)cc3)c12 [Ilorasertib (hydrochloride)],0.906 (inactive)
13,O=C(NOC[C@H](O)CO)c1ccc(F)c(F)c1Nc1ccc(I)cc1F,0.6 (inactive)
14,COc1ccc(S(=O)(=O)Nc2cccnc2Nc2ccc(O)cc2)cc1,1.28 (inactive)
15,CCCc1cc(C)[nH]c(=O)c1CNC(=O)c1cc(-c2ccc(N3CCN(C)CC3)nc2)nc2c1cnn2C(C)C,1.04 (inactive)
16,Cc1c(Cn2c(C)nc3c(C(=O)O)cc(N4CCOCC4)cc32)cccc1C(F)(F)F,1.38 (inactive)
17,CN1CCC(COc2cnc(-c3cccc(Cn4nc(-c5cccc(C#N)c5)ccc4=O)c3)nc2)CC1,0.968 (inactive)
18,CCCS(=O)(=O)N[C@H]1C[C@@H](N(C)c2ncnc3[nH]ccc23)C1 [Abrocitinib],0.869 (inactive)
19,O=C(O)CCNC(=S)NCCCC[C@H](NS(=O)(=O)c1cccc(F)c1)C(=O)N[C@@H](Cc1c[nH]c2ccccc12)C(=O)NC1CCC1 [SIRT5 inhibitor 1],0.907 (inactive)
